A number with no mark means an inactive call. Calls of active or inactive are those of the source. Cut-off read from the data, not from the text of the source: active = fold change mostly below about -2 (no sharp cut-off); inactive = mostly above about -1.8.
assay: TERT promoter activity modulators, primary screen, cell-based, luciferase reporter, human (AID 1259240); conditions: A2780 TERT promoter luciferase reporter, 16 h; at 20 µM, fold versus average of vehicle-only wells

| Structure (SMILES) | fold change | outcome |
| --- | --- | --- |
| CCN1CCN(C(=O)C2CCN(S(=O)(=O)c3ccc4c(c3)oc(=O)n4C)CC2)CC1 | -1.05 |  |
| OC(c1ccccc1)c1nn(CN2CCOCC2)c(=S)n1-c1ccccc1 (stereo not given) | -3.71 (active) |  |
| CC(C)CC(NS(=O)(=O)c1ccc2c(c1)oc(=O)n2C)C(=O)N1CCn2c1nc1ccccc12 (stereo not given) | -1.61 |  |
| CCOC(=O)C1=C(CS(=O)(=O)c2ccc(C)c(C)c2)NC(=O)NC1c1ccc(Cl)cc1 (stereo not given) | 1.11 |  |
| Cc1ccc(N2CC(O)=C(c3nc4ccccc4c(=O)[nH]3)C2=N)cc1C |  | inactive |
| O=C(O)c1ccc(CNc2c(N3CCOCC3)c(=O)c2=O)cc1 | 1.05 |  |
| COc1ccc(-n2c(-c3ccco3)nc3c(cnn3-c3ccc(Cl)cc3)c2=O)cc1 | -1.39 |  |
| Cn1c(=O)[nH]c(=O)c2c1nc(NCCCO)n2Cc1ccccc1Cl | -1.16 |  |
| O=C(Cn1c(=O)n(Cc2ccco2)c(=O)c2ccccc21)Nc1ccc(Cl)cc1Cl | -1.13 |  |
| O=C(CCCc1nnc2n3nc(-c4ccccc4)nc3c3ccccc3n12)NCC1CCCO1 (stereo not given) | 1.2 |  |
| NC(=O)C1CCN(C(=O)CN2C(=O)COc3ccc(S(=O)(=O)N4CCCC4)cc32)CC1 | 1.05 |  |
| COc1ccccc1-c1c(C)nn2c(N3CCOCC3)cc(C)nc12 | 1.18 |  |
| CN1CCN(C(=O)c2cc3c(=O)[nH]c4ccccc4c3n2C)CC1 | -1.19 |  |
| COC(=O)c1ccc(-c2nn(C)c(=O)c3ccccc23)cc1 | -1.09 |  |
| O=c1nc2s/c(=C\c3ccco3)c(=O)n2nc1Cc1ccc(Cl)cc1 | -1.46 |  |
| Cn1c(SCC(=O)Nc2ccc(F)cc2)nnc1-c1c[nH]c2ccccc12 |  | inactive |
| CN1C(=O)/C(=C/c2cn(CC(=O)N3CCCCC3)c3ccccc23)c2ccccc21 | -1.35 |  |
| Cc1ccc(-c2cc(C(F)F)n3ncc(C(=O)NCc4cccnc4)c3n2)cc1 | -1.5 |  |
| CC(C)C(NS(=O)(=O)c1cccc2nsnc12)C(=O)N1CCCCC1 (stereo not given) | 1.43 |  |
| CC(C)Cc1c(O)nc(SCCN2CCOCC2)[nH]c1=O | -1.64 |  |

| Structure (SMILES) | fold change | outcome |
| --- | --- | --- |
| CCC1(C)Cc2ccccc2-c2nc(NCCO)n(-c3ccccc3)c(=O)c21 (stereo not given) | -1.48 |  |
| CC1(C)CNC(=O)c2sc(NC(=O)CN3CCOCC3)nc2C1 | -1.75 |  |
| COc1ccc(Cl)cc1S(=O)(=O)n1ccnc1C(C)C | -4.76 (active) |  |
| COc1ccc(-c2noc(-c3cc(OC)c(OC)cc3OC)n2)cc1 | 1.46 |  |
| CCCC1=NN2C(=N)/C(=C\c3ccc(SCc4ccco4)o3)C(=O)N=C2S1 | -1.68 |  |
| CC1CCCC(C)N1C(=O)CN1C(=O)COc2ccc(S(=O)(=O)N3CCCCCC3)cc21 (stereo not given) | -1.25 |  |
| COc1ccc(C2CC(=O)Nc3cc(OC)cc(OC)c32)c(OC)c1 (stereo not given) | -1.41 |  |
| Cn1c(=O)c2c(SCC(=O)Nc3ccccc3F)nc(-c3cccs3)nc2n(C)c1=O | 1.46 |  |
| COC(=O)c1sc2ccccc2c1N | 1.26 |  |
| COc1ccc(-c2nnc3c4ccccc4c(C)nn23)cc1S(=O)(=O)NC(C)C | -1.07 |  |
| COc1ccc2cc3c(N)nn(C(=O)Cn4nc([N+](=O)[O-])c(Br)c4C)c3nc2c1 | -1.45 |  |
| Cc1[nH]nc2c1C(c1ccc(O)cc1)NC2=O (stereo not given) | -1.14 |  |
| Cn1c(SCC(=O)N2CCOCC2)nnc1-c1c[nH]c2ccccc12 |  | inactive |
| c1cc2nncn2nc1NCCCN1CCOCC1 | -1.08 |  |
| COc1cccc(-c2cc(N)n(S(=O)(=O)c3cccc4nsnc34)n2)c1 | 1.15 |  |
| CCCCN(CC)S(=O)(=O)c1ccc2c(c1)n(C)c(=O)c(=O)n2C | 1.13 |  |
| CCN(CC)CCNc1nc2c(c(=O)[nH]c(=O)n2C)n1CCCc1ccccc1 | -2.06 (active) |  |
| CCOC(=O)CN1CC23C=CC(O2)C(C(=O)Nc2ccc(OCC)cc2)C3C1=O (stereo not given) | 1.29 |  |
| N=C1C(c2nc3ccccc3c(=O)[nH]2)=C(O)CN1c1ccc(Cl)c(Cl)c1 |  | active |
| CCC(=O)N1CCc2cc(S(=O)(=O)CCC(=O)NCC3COc4ccccc4O3)ccc21 (stereo not given) | -1.32 |  |
